Source: PubChem BioAssay AID1159580 (chemical genetic matrix, 2015)
In all, about 5,500 compounds went through this assay and about 2,000 (36%) were called active. Inconclusive results (about 18%) are left out. No stated cut-off is given here; in the data, active means normalized growth mostly below about 0.91 (no sharp cut-off); inconclusive means no clear call, values can overlap the other calls; inactive means mostly above about 0.92. The list shows a part of the results.

Assay: chemical genetic growth profiling, strain panel (AID 1159580);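 further: tested at 20 µM; growth read once vehicle control cultures reached saturation at 30 °C; 1 = growth at the plate median or of vehicle wells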
Details: S. cerevisiae deletion strains, growth OD

Measured: normalized growth

O=c1cc(-c2ccc(O)c(O)c2)oc2ccccc12
active: locus YDR069C, strain doa4, stronger effect = lower value 0.893 | locus YOR106W, strain vam3, stronger effect = lower value 0.867
inactive: locus YAL021C, strain ccr4, stronger effect = lower value 0.999 | locus YAL026C, strain drs2, stronger effect = lower value 0.964 | locus YAL030W, strain snc1, stronger effect = lower value 0.986 | locus YBL061C, strain skt5, stronger effect = lower value 0.965 | locus YBR009C, strain hhf1, stronger effect = lower value 0.933 | locus YBR023C, strain chs3, stronger effect = lower value 0.961 | locus YBR171W, strain sec66, stronger effect = lower value 0.97 | locus YBR231C, strain swc5, stronger effect = lower value 0.924 | locus YBR279W, strain paf1, stronger effect = lower value 0.977 | locus YCL011C, strain gbp2, stronger effect = lower value 0.956 | locus YCL016C, strain dcc1, stronger effect = lower value 0.969 | locus YCL061C, strain MRC1, stronger effect = lower value 0.965 | locus YCL069W, strain vba3, stronger effect = lower value 0.996 | locus YCR088W, strain abp1, stronger effect = lower value 0.997 | locus YDL005C, strain med2, stronger effect = lower value 0.998 | locus YDL040C, strain nat1, stronger effect = lower value 0.989 | locus YDR001C, strain nth1, stronger effect = lower value 0.994 | locus YDR137W, strain rgp1, stronger effect = lower value 0.985 | locus YDR159W, strain sac3, stronger effect = lower value 0.971 | locus YDR195W, strain ref2 1.02 | locus YDR297W, strain sur2, stronger effect = lower value 0.971 | locus YDR334W, strain swr1, stronger effect = lower value 0.976 | locus YDR335W, strain msn5, stronger effect = lower value 0.995 | locus YDR392W, strain spt3, stronger effect = lower value 0.954 | locus YEL003W, strain gim4, stronger effect = lower value 0.946 | locus YEL037C, strain rad23, stronger effect = lower value 0.984 | locus YEL061C, strain CIN8 (second series), stronger effect = lower value 0.989 | locus YER015W, strain faa2, stronger effect = lower value 0.955 | locus YER016W, strain bim1, stronger effect = lower value 0.991 | locus YER111C, strain swi4, stronger effect = lower value 0.962 | locus YER155C, strain BEM2 (second series), stronger effect = lower value 0.926 | locus YFR010W, strain ubp6, stronger effect = lower value 0.947 | locus YGL167C, strain pmr1, stronger effect = lower value 0.98 | locus YGL173C, strain kem1, stronger effect = lower value 0.936 | locus YGL227W, strain vid30, stronger effect = lower value 0.991 | locus YGL240W, strain doc1, stronger effect = lower value 1.01 | locus YGL253W, strain hxk2, stronger effect = lower value 0.963 | locus YHR013C, strain ard1, stronger effect = lower value 0.983 | locus YHR027C, strain rpn1, stronger effect = lower value 0.966 | locus YHR142W, strain chs7, stronger effect = lower value 0.962 | locus YJL092W, strain hpr5, stronger effect = lower value 0.983 | locus YJL095W, strain BCK1 (second series), stronger effect = lower value 0.976 | locus YJL115W, strain asf1, stronger effect = lower value 0.991 | locus YJL129C, strain trk1, stronger effect = lower value 0.978 | locus YJL154C, strain vps35, stronger effect = lower value 0.996 | locus YJL164C, strain tpk1, stronger effect = lower value 0.942 | locus YJL166W, strain qcr8, stronger effect = lower value 0.932 | locus YJL187C, strain SWE1, stronger effect = lower value 0.982 | locus YKL160W, strain elf1, stronger effect = lower value 0.974 | locus YKR026C, strain gcn3, stronger effect = lower value 0.972 | locus YKR091W, strain srl3, stronger effect = lower value 1 | locus YLL001W, strain dnm1, stronger effect = lower value 0.965 | locus YLL026W, stronger effect = lower value 0.987 | locus YLL041C, strain sdh2, stronger effect = lower value 0.99 | locus YLR027C, strain aat2, stronger effect = lower value 0.943 | locus YLR221C, strain rsa3, stronger effect = lower value 0.927 | locus YLR258W, strain gsy2, stronger effect = lower value 0.967 | locus YLR262C, strain YPT6 (second series), stronger effect = lower value 0.934 | locus YLR320W, strain mms22, stronger effect = lower value 0.943 | locus YLR342W, strain FKS1, stronger effect = lower value 0.961 | locus YLR357W, strain rsc2, stronger effect = lower value 0.927 | locus YLR370C, strain arc18, stronger effect = lower value 0.993 | locus YLR384C, strain iki3, stronger effect = lower value 0.981 | locus YML120C, strain ndi1, stronger effect = lower value 0.978 | locus YMR125W, strain sto1, stronger effect = lower value 0.991 | locus YMR129W, stronger effect = lower value 0.99 | locus YMR205C, strain PFK2, stronger effect = lower value 0.982 | locus YMR231W, strain pep5, stronger effect = lower value 0.961 | locus YNL071W, strain lat1, stronger effect = lower value 0.965 | locus YNL209W, strain ssb2, stronger effect = lower value 0.932 | locus YNL248C, strain rpa49, stronger effect = lower value 0.986 | locus YNL322C, strain KRE1 (second series), stronger effect = lower value 0.989 | locus YNR049C, strain mso1, stronger effect = lower value 0.992 | locus YOR001W, strain rrp6, stronger effect = lower value 0.928 | locus YOR070C, strain gyp1, stronger effect = lower value 0.956 | locus YOR080W, strain dia2, stronger effect = lower value 0.986 | locus YOR083W, strain WHI5, stronger effect = lower value 0.959 | locus YOR265W, strain rbl2, stronger effect = lower value 1.01 | locus YOR270C, strain vph1, stronger effect = lower value 0.83 | locus YOR290C, strain snf2, stronger effect = lower value 0.968 | locus YPL051W, strain arl3, stronger effect = lower value 0.926 | locus YPL078C, strain atp4, stronger effect = lower value 0.985 | locus YPL106C, strain sse1, stronger effect = lower value 0.938 | locus YPL240C, strain hsp82, stronger effect = lower value 0.99
